46 compounds from ChEMBL document CHEMBL3988442, “University of Dundee, Small-Polar-MMV Screening Library” (2021) can be followed below.

Where “and” joins values, the source holds several entries; their conditions need not be identical. Equal entries are not always repeated. Hit rate of the full screen: of about 34,000 compounds, about 290 (0.85%) showed an effect of 50% or more. The sample as a whole holds a higher share of strong results than the screen did.

This assay relates to Plasmodium falciparum. In words: Plasmodium falciparum sporozoite viability assay. In kind it is functional, organism-based. On the set-up: scale not given: in the data most compounds retested in dose-response had high values.

With `COc1cccc(CNC(=O)C(c2cccc(F)c2)N2CCOCC2)c1` (stereo unspecified), the “Percent Effect” value was -3.044%.

Turning to `N#Cc1c(SCCN2CCCCC2)sc2c(O)cc(O)nc12`, the “Percent Effect” value is on record as 19.81%.

For `CC(=O)N(Cc1ncc(C)o1)C1CCN(Cc2csc(C)n2)C1` (stereo unspecified), the “Percent Effect” value is 8.537%.

Turning to `O=C(O)C(F)(F)F.O=C(c1ccsc1)N1C[C@@H]2CCN(c3cccnc3)C[C@@H]2C1`, the “Percent Effect” value is 9.933%.

As to `CCOC(=O)c1sc2ccsc2c1CNC(=O)CCOC`, the “Percent Effect” value is -1.34%.

Take `CCc1n[nH]c(C2CN(C(=O)c3ccnc(C)n3)CCO2)n1` (stereo unspecified): the “Percent Effect” value is -2.148%.

Take `c1ccc(CCN2CCc3c(ncn3C3CC3)C2)nc1`: the “Percent Effect” value (10 mM as filed; unlikely as a test dose) is 67.57% and 58.81%.

As to `CC(C)(C)NCc1ccc(OCc2ccc3c(c2)OCCO3)cc1.Cl`, under “10 mM as filed; unlikely as a test dose”, the “Percent Effect” value was -36.62% and -27.49%.

As to `Cc1noc(C2CCCN(C(=O)c3ccc(N(C)C)nc3)C2)n1` (stereo unspecified), the “Percent Effect” value was found to be 8.423%.

Regarding `Cn1cnc(-c2cc(C(=O)N3CCOCC3)c3ccccn23)c1`, the “Percent Effect” value is reported as -1.371%.

As for `CC(=O)N1CCCC(Cc2cncc(Br)c2)C1` (stereo unspecified), the “Percent Effect” value was 6.529%.

Regarding `Cc1ccsc1CNC(=O)c1ccc(N2CCNC2=O)cc1`, the “Percent Effect” value was -9.9%.

In the case of `CCOC(=O)C1CCCN(c2ccc(-c3nc(C)no3)cn2)C1` (stereo unspecified), the “Percent Effect” value is reported as -0.4292%.

As for `Cn1ncc2ccc(C3CCCN(C(=O)Cc4cccs4)C3)nc21` (stereo unspecified), the “Percent Effect” value worked out at 10.94%.

On to `Cl.c1ccc(-c2ccc(C3CNCCO3)nc2)cc1` (stereo unspecified), for which the “Percent Effect” value (10 mM as filed; unlikely as a test dose) is 93.99% and 69.13% and 81.53%.

Turning to `CC(C)NC(=O)C1CN(C(=O)Nc2ccc(F)cc2)CC12CCOCC2` (stereo unspecified), the “Percent Effect” value is -6.778%.

As for `Cc1ccccc1-c1noc(CN2CC(n3cccn3)C2)n1`, the “Percent Effect” value is recorded as -26.31%.

As for `Cc1ccc(N2CCCC(NCC3=Cc4ccccc4OC3)C2)nn1` (stereo unspecified), the “Percent Effect” value is 9.337%.

In the case of `c1ccc(-c2ccc(CN3CCOC(Cn4cncn4)C3)cc2)cc1` (stereo unspecified), the “Percent Effect” value was -3.122%.

Regarding `O=C(Nc1ccc(Cl)cn1)c1nn(C2CCS(=O)(=O)C2)c2c1CCCC2` (stereo unspecified), the “Percent Effect” value (10 mM as filed; unlikely as a test dose) was 72.26% and 68.39%.

Take `CCCN(C(=O)c1cnccn1)c1nc2c(s1)CCc1c-2cnn1C`: the “Percent Effect” value is listed as 1.308%.

Consider `c1ccc(-c2nccc(N3CCc4c(ncn4C4CC4)C3)n2)cc1`, for which, where the note is “10 mM as filed; unlikely as a test dose”, the “Percent Effect” value is 47.31% and 54.94% and 44.8%.

For `CNc1cc(C)nc(N2C[C@H](NC(=O)C3CCOCC3)[C@@H](C3CC3)C2)n1`, for the setting “10 mM as filed; unlikely as a test dose”, the “Percent Effect” value is -9.822% and -7.832% and -7.881%.

Turning to `Cc1cncc(NC(=O)c2ccc(CN3CC[C@H](O)C3)cc2)c1`, the “Percent Effect” value (10 mM as filed; unlikely as a test dose) is 88.45% and 79.14%.

As for `CN(C)C(=O)CN1CC[C@]2(CN(CC3CC3)C[C@H]2c2ccccc2)C1=O.O=C(O)C(F)(F)F`, the “Percent Effect” value is 2.654%.

Turning to `O=C(NC1=NCCCN1c1ccc(Cl)cc1)c1cccc(Cl)c1`, the “Percent Effect” value (10 mM as filed; unlikely as a test dose) was -9.725% and -15.1% and -5.453%.

Take `Cc1nc(Nc2cnccn2)cc(C2CCN(c3ncccn3)C2)n1` (stereo unspecified): the “Percent Effect” value is given as 4.755%.

As for `COCCN(C)c1ccc(NCc2cccnc2)nc1`, the “Percent Effect” value (10 mM as filed; unlikely as a test dose) is 21.13% and 22.11%.

As for `CN(C)CC(=O)N1CCC2(CC1)COc1ccccc1S(=O)(=O)N(C)C2`, the “Percent Effect” value is on record as -1.316%.

Turning to `CCc1nc(CN2CCCC(N(C)Cc3cnn(C)c3)C2)no1` (stereo unspecified), the “Percent Effect” value turned out to be -6.257%.

As for `OCC1CCCN1c1cc(NCCc2ccccn2)ncn1` (stereo unspecified), the “Percent Effect” value (10 mM as filed; unlikely as a test dose) is 91.05% and 79.59%.

For `Cc1cccc(Nc2nccnc2C2CCCN2CC(N)=O)n1` (stereo unspecified), the “Percent Effect” value stood at 7.262%.

With `Clc1cc(CN2CCCCC2Cn2cncn2)c2ncccc2c1` (stereo unspecified), the “Percent Effect” value is recorded as -10.63%.

In the case of `O=C(Nc1cc(-c2ccccc2)on1)N1CC[C@H](O)C1`, under “10 mM as filed; unlikely as a test dose”, the “Percent Effect” value was -24.83% and -17.1%.

Take `Cc1nn(CC(C)C)c(N(C)C)c1CNCc1ccccc1CO`: the “Percent Effect” value is 9.702%.

Take `Cc1ncsc1CN(C)Cc1cc2c(cc1OC(F)F)OCO2`: the “Percent Effect” value (10 mM as filed; unlikely as a test dose) was 74.26% and 62.83%.

As for `CC(C)(CO)Nc1ccc(-c2nc(-c3ccccc3F)no2)cn1`, for the setting “10 mM as filed; unlikely as a test dose”, the “Percent Effect” value is 13.89% and 24.65%.

In the case of `FC1(F)CCN(Cc2ccncc2)CC12CCN(c1cnccn1)C2.O=C(O)C(F)(F)F.O=C(O)C(F)(F)F.O=C(O)C(F)(F)F` (stereo unspecified), the “Percent Effect” value worked out at 22.83%.

As to `CCOc1ccnc(N[C@@H](Cc2ccccc2)C(N)=O)n1`, the “Percent Effect” value is 0.8772%.

Take `Cc1oncc1C(=O)N1CC[C@H]2[C@@H]1CCC(=O)N2CC1CCOCC1`: the “Percent Effect” value was 5.199%.

In the case of `COc1ccccc1C(=O)Nc1nc2c(s1)CN(S(=O)(=O)C1CC1)CC2`, for the setting “10 mM as filed; unlikely as a test dose”, the “Percent Effect” value was 82.29% and 80.43%.

Take `Cc1cnc(N(C)Cc2cnc3ccccc3n2)nc1N(C)C`: under “10 mM as filed; unlikely as a test dose”, the “Percent Effect” value was 42.78% and 58%.

In the case of `O=C(Nc1cc(-c2ccccc2)on1)N1CCN(CCO)CC1`, the “Percent Effect” value (10 mM as filed; unlikely as a test dose) was 64.88% and 38.14%.

`CCn1cc(CNc2ccc(N(C)CCOC)cn2)cn1`: the “Percent Effect” value (10 mM as filed; unlikely as a test dose) is 4.885% and 7.278%.

Regarding `Cc1ccc(-c2noc([C@@H]3Cc4nc[nH]c4CN3)n2)cc1`, the “Percent Effect” value (10 mM as filed; unlikely as a test dose) was 79.76% and 77.83%.

For `CCC(=O)NC1CCCN(C(=O)Nc2cccc(COC(C)C)c2)C1` (stereo unspecified), the “Percent Effect” value stood at 3.429%.
